Inconclusive results are not listed. Activity calls are given as the source filed them. Unless noted, no cut-off is given here; in the data, nearly all actives have AC50 up to about 26 µM.
How the values were obtained:
[1] = growth inhibition of DIPG glioma cells, dose response, cell-based, SU-DIPG-XVII, MIPE5.0, CellTiter-Glo, qHTS (AID 1347060); settings: SU-DIPG-XVII viability, CellTiter-Glo ATP luminescence;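 for AC50: cells exposed to compound for 48 hours before viability readout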
[2] = viability loss in pontine glioma line – cell-based, SU-DIPG-XXV, MIPE5.0, CellTiter-Glo, qHTS, dose response (AID 1347065); settings: CellTiter-Glo ATP luminescence;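 note: cells exposed to compound for 48 hours before ATP readout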
[3] = JHH-DIPG-1 glioma cell viability, MIPE5.0 library, CellTiter-Glo luminescence, qHTS (AID 1347067); settings: JHH-DIPG-1 glioma viability, CellTiter-Glo ATP luminescence;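 note: cells exposed to compound for 48 hours before readout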
[4] = SU-DIPG-XXV glioma cell viability, MIPE5.0 library, qHTS (AID 1347068; cut-off not given, nearly all actives have IC50 up to about 30 µM;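 for IC50: cells exposed to compound for 48 hours before viability readout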)
[5] = sensitizers of A549 cells to miR-34 induction, primary screen, imaging, A549 dox-inducible miR-34, nuclei and caspase counts (AID 1347080;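 active = compounds whose cell count with miR-34 switched on is under 0.7 times the count with it off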); settings: A549 miR-34 inducible, Hoechst nuclei count, 48 h
[6] = phospholipid biosynthesis inhibitors in animal cells, primary screen, cell-based, LOPAC library, screen 4 (AID 1347384; call rule not given here); settings: phospholipid biosynthesis inhibition screen, at 10 µM
[7] = viability rescue of complex I mutant cybrids, primary screen, cell-based, galactose medium, ATP luminescence (AID 1645843;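 active = z-score of at least 1.8 in each of two replicates, scored against plate mean and spread of sample wells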;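 note: positive z means more ATP and so rescue of galactose-driven cybrid death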); settings: complex I mutant cybrid cells, 72 h, stronger effect = higher value

SMILES: N=C(N)c1ccc2nc(-c3cc(CC(=O)N[C@@H](CC(=O)O)C(=O)O)cc(-c4cc(S(N)(=O)=O)ccc4O)c3O)[nH]c2c1
- outcome [1]: inactive
- outcome [2]: inactive
- outcome [3]: inactive
- outcome [4]: inactive

SMILES: O=C(Nc1ccc2c(c1)CCN(Cc1ncn[nH]1)C2)c1ccccc1-c1ccc(C(F)(F)F)cc1
- outcome [1]: inactive
- outcome [2]: inactive
- outcome [3]: inactive
- outcome [4]: inactive
- fold change ([5]; stronger effect = lower value, cell number ratio, induced over uninduced): 1.03 (inactive)
- fold change ([5]; measured here: relative caspase fold change +Dox/-Dox): 1.06
- cell count ([5]; measured here: total cells with miR-34 induction, stronger effect = lower value): 8100
- cell count ([5]; measured here: total cells without miR-34 induction): 7840
- outcome [6]: inactive
- z-score [7]: 0.755 (inactive)

SMILES: FC(F)(F)c1ccc(CNc2ccc(Cc3c[nH]c4ncccc34)cn2)cc1
- AC50 [1]: 16.6 µM (active)
- AC50 [2]: 20.9 µM (active)
- AC50 [3]: 18.6 µM (active)
- outcome [4]: inactive

SMILES: O=c1c(-c2ccc(O)cc2)coc2c([C@@H]3O[C@H](CO)[C@@H](O)[C@H](O)[C@H]3O)c(O)ccc12
- outcome [1]: inactive
- outcome [2]: inactive
- outcome [3]: inactive
- outcome [4]: inactive

SMILES: COc1cc(-c2cn(C)c(=O)c3cnccc23)c(OC)cc1CN(C)C
- outcome [1]: inactive
- outcome [2]: inactive
- outcome [3]: inactive
- outcome [4]: inactive

SMILES: CCCS(=O)(=O)c1nc(NC2CC2)cc(-c2ccc3c(ccn3C3CC(C)(C)NC(C)(C)C3)c2)n1
- AC50 [1]: 3.93 µM (active)
- AC50 [2]: 2.78 µM (active)
- AC50 [3]: 2.78 µM (active)
- IC50 [4]: 3.12 µM (active)

SMILES: C=CC(=O)N1CCC[C@H](n2c(=O)n(-c3ccc(Oc4ccccc4)cc3)c3c(N)ncnc32)C1
- AC50 [1]: 0.59 µM (active)
- AC50 [2]: 7.42 µM (active)
- AC50 [3]: 0.742 µM (active)
- outcome [4]: inactive

Source: PubChem BioAssay
